# In the library only some 5.7% were active in any assay of this set; here they are far more common.
# IL1B secr inh – blocks inflammasome-driven IL-1 beta release; THP-1 LPS/ATP IL-1B secretion, AlphaLISA, 16 h; hits give low values; activity change, % at 57.5 µM; 360,000 tested, 4.7% active; AID 743279; in the data active = activity change below about -50%; inconclusive = mostly about -30% to -49%; also: % is scaled to controls: 0 for no effect and ±100 for the full control effect
#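 THP-1 cells pretreated 1 hr with compounds (up to 57.5 uM final), then stimulated with LPS (250 ng/mL final) plus ATP (1.25 mM final); secreted IL-1B measured by AlphaLISA after 16 hr, decreased signal indicating inhibition.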
# ATXN2 expr inh – reduces ATXN2 reporter expression in HEK-293 cells. HEK-293 ATXN2-luciferase reporter, luminescence, 24 h. Potency, µM (series often up to 57 µM), without a hit: top-dose activity change, negative = inhibition, hits mostly inhibitors. 360,000 tested, 0.72% active. AID 1745845; also: potency is read from the fitted curve at half-maximal effect; % is scaled to controls: 0 for no effect and ±100 for the full control effect; nearly all actives have a fitted effect of over 55% in size
#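 ATXN2-luciferase reporter cells (luciferase flanked by upstream and downstream ATXN2 gene portions) were treated 24 h at 37 °C with compounds at up to 57 uM. SteadyGlo luminescence gave expression; GF-AFC fluorescence gave viability.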
# TGFb SMAD3 inh – inhibitors of TGF-b signaling; HepG2 CAGA-GFP TGF-b/SMAD3 reporter, GFP fluorescence, 18 h; TGF-beta stimulated, 500 pg/mL final; Potency, µM (titrated, usually from 46.1 µM), inactives show at the highest dose activity, negative = inhibition, usual class: inhibitors; 410,000 tested, 1.2% active; also: potency is read from the fitted curve at half-maximal effect; % is scaled to controls: 0 for no effect and ±100 for the full control effect; nearly all actives have a fitted effect of over 65% in size
#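 Cell-based qHTS in HEPG2 carrying a CAGA-GFP Smad reporter; compounds added before 500 pg/mL final TGF-beta, 18 h incubation at 37 degrees C, GFP fluorescence quantified per cell by imaging cytometry.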
# HepG2 viability – kills HepG2 cells in TGF-b inhibitor counter-screen | Potency, µM (top dose mostly 46.1 µM), inactives show top-dose activity change, negative = cytotoxicity, actives largely listed as cytotoxic | AID 588856 | HepG2 CAGA-GFP viability, ATP luminescence, 18 h | 410,000 tested, 0.76% active; also: potency is read from the fitted curve at half-maximal effect
#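 HepG2 CAGA-GFP cells (1000/well, DMEM with 1% FBS) received compound, then TGF-beta at 500 pg/mL final, and were incubated 18 hours at 37 degrees C. Viability was read by CellTiter-Glo luminescence. Media-only wells were set as complete cell-killing and DMSO as no toxicity.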
# S2 tox – reduces viability in counter-screen for ATXN expression inhibitors; S2 cells (HEK-293 line with an ATXN2-luciferase reporter) viability, CellTiter-Fluor protease fluorescence, 24 h; Potency, µM (titrated, usually from 56.7 µM), hits mostly cytotoxic; 400,000 tested, 0.49% active; AID 651635; also: potency is read from the fitted curve at half-maximal effect; nearly all actives have a fitted effect of over 40% in size
# Numbers without * were called inactive; i = inactive; u = inconclusive; x = not tested or not shown; ! = a repeat was not active; [ ] = remark or other dose. Unless noted, calls follow the shape of the dose curve; as a rule, active = well fitted curve in the direction sought with a large enough effect; inconclusive = small, poorly fitted or top-dose-only effect, or another doubt; inactive = no such curve, though single readings can be large; an effect the other way counts as inactive or inconclusive.
SMILES,IL1B secr inh,ATXN2 expr inh,TGFb SMAD3 inh,HepG2 viability,S2 tox
Cc1cccc(N2CCN(C(=O)C3CCN(C(=O)c4cc5sccc5n4C)CC3)CC2)c1C,x,x,11µM*,-12%,x
O=c1c2cc([N+](=O)[O-])ccc2sn1-c1ccccc1,15,23%,-12%,-7%,i
CCC(=O)c1ccccc1OCCCN1CCC(Cc2ccccc2)CC1,-89*,u,u,-41%,u
CSc1ccccc1C(=O)Nc1nc2ccccc2[nH]1,3,52%,-2%,-41%,i
O=C(COc1ccc(Br)cc1CNC1CCCCC1)NCCc1ccccc1,-97*,-39%,u,-49%,u
Cc1cc(C)cc(N2C(=O)C=CC2=O)c1,-103*,u,u,-82%,x
OCCC1CN(Cc2cnc(-c3ccc(Cl)cc3)nc2)CCN1C1CCCC1 (stereo unspecified),-73*,u,1%,4%,i
Cc1ncc(CO)c2c1Oc1nc(-c3ccccc3F)nc(SCC(=O)N(C)c3ccccc3)c1C2,-4,u,u,-9%,18µM*
COC(=O)c1c(NC(=O)CN2C(=O)NC3(CCCCC3C)C2=O)sc2c1CCC2 (stereo unspecified),-52*,-9%,16%,2%,i
O=C(COc1ccccc1)NCc1ccccc1,20,13%,0%,11%,i
COc1ccc(CN2CCCC(CNC(=O)c3ccc(F)cc3)C2)c(F)c1 (stereo unspecified),-6,-17%,3%,-10%,i
CCN(CC)c1ccc(NS(=O)(=O)c2cc(-c3onc(C)c3C)ccc2OC)c(C)c1,x,x,-30%,-25%,x
COc1ccc(NS(=O)(=O)c2cc(NC(=O)c3ccccn3)ccc2OC)cc1Br,-56*,-3%,-24%,-13%,i
CCOC(=O)CC(NC(=O)CCc1c(C)nc2c(c(C)nn2-c2ccc(C)c(C)c2)c1C)c1ccc(C)cc1 (stereo unspecified),x,11%,5%,3%,i
C=CC[C@@H](CC(=O)N(CCO)Cc1ccccc1)C(=O)N[C@H](COC(=O)[C@@H](CC=C)Cc1ccc(F)cc1)C(C)(C)C,-83*,0%,u,-9%,u
COCCn1nnnc1C(C(C)C)N(Cc1ccccc1)Cc1cc2cc(OC)ccc2[nH]c1=O (stereo unspecified),-56*,u,u,-6%,i
O=C(CSc1ccc(Cl)cc1)c1ccco1,-28,8%,-18%,-20%,i
CCCCOc1cccc(OCC(=O)Nc2nc3ccccc3[nH]2)c1,1,-17%,14µM*,13µM*,i
CCc1ccc(N2CC(c3nc4ccccc4n3Cc3ccccc3C)CC2=O)cc1 (stereo unspecified),x,u,10µM*,-26%,u
COc1cc(Nc2nc(SCc3ccccc3Cl)nc3ccccc23)cc(OC)c1,x,x,11µM*,-39%,x
COc1ccc(C(=O)NNC2=C(C(=O)C(F)(F)F)CCC2)cc1,131,-33%,8.9µM*,-50%,i
CC(C)C(=O)Nc1cccc(C2CN3CCSC3=N2)c1 (stereo unspecified),x,3%,x,x,i
Cc1ccc(-c2nnc(N3CCN(C(=O)COc4cccc(C)c4)CC3)c3ccccc23)cc1,-86*,-28%,u,-16%,i
COc1cc(/C=C/[N+](=O)[O-])ccc1OCc1cccc(C(=O)O)c1,-97*,28µM*,u,-40%,u
CCCOc1ccc(C(=O)NCCO)cc1,0,2%,-2%,0%,i
SMILES,IL1B secr inh,ATXN2 expr inh,TGFb SMAD3 inh,HepG2 viability,S2 tox
COc1cccc(CNc2nc3cc(-c4ccccc4)sc3c(=O)n2C)c1OC,-4,u,u,10µM*,u
Cc1ccccc1-c1nnc(C2CCN(S(=O)(=O)c3ccc(Cl)cc3)CC2)o1,x,u,-15%,-40%,3.5µM*
Nc1ccc2c(c1)nnn2-c1ccccc1,-79*,8%,-3%,-5%,i
O=C(C1COc2ccccc2O1)N1CCN(Cc2ccc3c(c2)OCO3)CC1 (stereo unspecified),u,-12%,-10%,-38%,i
CCCCn1c(SCC(=O)Nc2ccc(F)cc2)nc2c(sc3ccccc32)c1=O,x,2%,-2%,-5%,i
CCc1ccc(Nc2nc(N)nc(CSc3nc4ccccc4s3)n2)cc1,21,-35%,u,7.9µM*!,u
Cc1ccc(-c2cn3nc(N4CCCC(C(=O)Nc5ccc(F)cc5)C4)sc3n2)cc1 (stereo unspecified),x,x,-17%,-26%,x
Cc1nonc1CN(C)C(=O)C1CC12CCN(C(=O)/C=C/c1cccc(Cl)c1)CC2 (stereo unspecified),x,x,x,x,i
OCCNc1nc(Nc2ccccc2)nc(Nc2ccccc2)n1,-12,-5%,10%,-10%,i
O=C(CC1N=C2c3ccccc3N=C(SCc3cccc(Cl)c3)N2C1=O)NCCc1ccccc1 (stereo unspecified),x,-22%,u,-54%,u
Cc1ccc2[nH]c3c(c2c1)CCCC3=O,0,63%,-1%,-17%,u
Cc1c(C(=O)NCCN2CCC(c3ccccc3)CC2)cnn1-c1nccc(-c2cccs2)n1,x,x,x,x,28µM*
CCNC(=O)N(CC)C[C@H]1N[C@@](Cc2ccccc2)(C(=O)OC)[C@H]2C(=O)N(Cc3ccccc3)C(=O)[C@@H]12,12,1%,33%,1%,i
O=C(CCl)Nc1ccc(-c2ccccc2)cc1,-97*,x,u,11µM*,10µM*
COc1ccc(C(=O)Nc2nc3c(s2)Cc2cc(OC)ccc2-3)cc1,-53*,-25%,-12%,-18%,i
COCCCNC(=O)C1CCN(c2nc3ccc(C)cc3[nH]2)CC1,x,x,20%,2%,x
O=C(NNc1nc2ccc(Cl)cc2s1)c1cc(-c2cccs2)nc2ccccc12,174,32µM*,8.9µM*,-61%,u
CC1=Nc2cc(C(=O)NCCc3ccc(Cl)cc3)ccc2Sc2c(C)ccc(C)c21,x,11%,7.9µM*,-2%,u
O=C(Cc1ccc2c(c1)OCCO2)Nc1cccc(S(=O)(=O)N2CCOCC2)c1,2,-4%,0%,-4%,i
CCOC(=O)C1CCN(C(=O)C2COc3ccccc3C2)CC1 (stereo unspecified),x,0%,-26%,-10%,i
CCOC(=O)C1(CCCc2ccccc2)CCN(Cc2cnc(C)s2)CC1,-88*,u,-4%,-19%,u
CC1=C(C(=O)Nc2ccc(C)cc2C)C(C(C)C)n2nc(SCc3ccccc3Cl)nc2N1 (stereo unspecified),x,-6%,-30%,-5%,i
Cc1ccc2c(c1)-c1nc(-c3ccc4c(c3)NC(=O)CO4)cc(-c3ccccc3)c1CO2,x,3%,0%,6%,i

# Screens deposited in PubChem BioAssay by National Center for Advancing Translational Sciences (NCATS).
